Data on 49 compounds can be found in the supplement of paper PMC7380943.

Assay [1] concerns CLZ3 (HCA2 human fibroblast dual HR-NHEJ reporter). Description: NHEJ repair efficiency (GFP+ cells) relative to control (log10 fold); higher = more non-homologous end joining. As to conditions: 5 µM; doxycycline 0.5 ug/mL.
Assay [2] shares this test system. Nature of the assay: HR repair efficiency (tdTomato+ cells) relative to control (log10 fold); higher = more homologous recombination. As to conditions: 5 µM; doxycycline 0.5 ug/mL.

Where a name gives a salt, the structure may show the parent alone.
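Throughout, for HR repair efficiency (tdTomato+ cells) relative to control: compound given one day before doxycycline, which switches on I-SceI endonuclease expression to create double-strand breaks within the integrated reporter.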
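Throughout, for NHEJ repair efficiency (GFP+ cells) relative to control: compound given one day ahead of doxycycline, which switches on I-SceI endonuclease to cut the chromosomally integrated reporter and create DSBs.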

`CC(C)(O)[C@@H]1CC[C@](C)([C@H]2[C@@H](O)C[C@@]3(C)[C@@H]4C[C@H](O)[C@H]5C(C)(C)[C@@H](O)CC[C@@]56C[C@@]46CC[C@]23C)O1` [Cycloastragenol]: the “NHEJ repair efficiency (log10)” value in assay [1] is -0.045. For the same compound, the “HR repair efficiency (log10)” value in assay [2] worked out at 0.136.
The like results for `COc1cc(-c2coc3cc4c(c(OC)c3c2=O)OCO4)cc(OC)c1OC` [Irisflorentin] were, in that order, -0.0524 and 0.0727.
On the same counts, the results for `C[N+](C)(C)CC(=O)O` [Betaine] are -0.243 and -0.337.
On the same counts, the results for `Cn1c(=O)c2c(ncn2CC(O)CO)n(C)c1=O` (stereo not drawn) [Diprophylline] are 0.137 and 0.116.
As for `CC(C)=CCC[C@](C)(O[C@@H]1O[C@H](CO)[C@@H](O)[C@H](O)[C@H]1O)[C@H]1CC[C@]2(C)[C@@H]1[C@H](O)C[C@@H]1[C@@]3(C)CC[C@H](O)C(C)(C)[C@@H]3[C@@H](O[C@@H]3O[C@H](CO)[C@@H](O)[C@H](O)[C@H]3O[C@@H]3OC[C@@H](O)[C@H](O)[C@H]3O)C[C@]12C` [Notoginsenoside R1], in assay [1], the “NHEJ repair efficiency (log10)” value was -0.0455. The “HR repair efficiency (log10)” value in assay [2] stood at 0.0156.
On the same counts, the results for `O=C(/C=C/c1ccc(O)c(O)c1)OC1CC(OC(=O)/C=C/c2ccc(O)c(O)c2)(C(=O)O)CC(O)C1O` (stereo not drawn) [1,3-Dicaffeoylquinic Acid] are 0.0818 and -0.0122.
On the same counts, the results for `Nc1ncnc2c1ncn2[C@@H]1O[C@H](CO)[C@@H](O)[C@H]1O` [Adenosine] are -0.0785 and -0.0239.
On to `NCCCC(=O)O` [g-Aminobutyric acid], for which the “NHEJ repair efficiency (log10)” value in assay [1] is 0.0698. Besides, in assay [2], the “HR repair efficiency (log10)” value was 0.0647.
The like results for `COc1ccc2ccc(=O)oc2c1CC=C(C)C` [Osthole] were, in that order, 0.0815 and -0.0645.
On the same counts, the results for `C[C@@H]1O[C@@H](OC[C@H]2O[C@@H](Oc3cc(O)c4c(c3)O[C@H](c3ccc(O)c(O)c3)CC4=O)[C@H](O)[C@@H](O)[C@@H]2O)[C@H](O)[C@H](O)[C@H]1O` [Eriocitrin] are 0.00276 and -0.0151.
The like results for `CC(C)(O)CC[C@@H](O)C(C)(O)[C@H]1CC[C@@]2(O)C3=CC(=O)[C@@H]4C[C@@H](O)[C@@H](O)C[C@]4(C)[C@H]3CC[C@]12C` (stereo partly drawn) [Β-Hydroxyecdysone] were, in that order, -0.034 and 0.056.
For the compound `CC(C)=CCC[C@](C)(O[C@@H]1O[C@H](CO[C@@H]2O[C@H](CO)[C@@H](O)[C@H](O)[C@H]2O)[C@@H](O)[C@H](O)[C@H]1O)[C@H]1CC[C@]2(C)[C@@H]1[C@H](O)C[C@@H]1[C@@]3(C)CC[C@H](O[C@@H]4O[C@H](CO)[C@@H](O)[C@H](O)[C@H]4O[C@@H]4O[C@H](CO)[C@@H](O)[C@H](O)[C@H]4O)C(C)(C)[C@@H]3CC[C@]12C` [Ginsenoside Rb1], in assay [1], the “NHEJ repair efficiency (log10)” value was determined as 0.0709. In assay [2], the “HR repair efficiency (log10)” value was determined as 0.217.
The like results for `COc1ccc2c(OC)c3ccoc3nc2c1OC` [Skimmianine] were, in that order, -0.0606 and 0.00427.
As to `Cc1c(O)cc2c(c1O)C(=O)c1ccc(O)c(O)c1C2=O` [3-Hydroxymorindone], the “NHEJ repair efficiency (log10)” value in assay [1] was -0.105. The “HR repair efficiency (log10)” value in assay [2] amounted to 0.0716.
On the same counts, the results for `C[C@H]1[C@H](C)CC[C@]2(C(=O)O[C@@H]3O[C@H](CO[C@@H]4O[C@H](CO)[C@@H](O[C@@H]5O[C@H](C)[C@H](O)[C@@H](O)[C@H]5O)[C@H](O)[C@H]4O)[C@@H](O)[C@H](O)[C@H]3O)CC[C@]3(C)C(=CC[C@@H]4[C@@]5(C)C[C@@H](O)[C@H](O)[C@@](C)(CO)[C@@H]5CC[C@]43C)[C@H]12` [Asiaticoside] are -0.0035 and -0.0111.
The like results for `O=c1cc(-c2ccccc2)oc2cc(O)c(O)c(O)c12` [Baicalein] were, in that order, 0.203 and 0.17.
On the same counts, the results for `NCC(=O)O` [Aminoacetic acid] are 0.185 and 0.151.
Take `O=c1ccc2ccc(O)c(O)c2o1` [Daphnetin]: in assay [1], the “NHEJ repair efficiency (log10)” value came out at 0.0636. The “HR repair efficiency (log10)” value in assay [2] was found to be 0.146.
The like results for `C[N+](C)(C)[C@H](Cc1c[nH]c2ccccc12)C(=O)[O-]` [Hypaphorine] were, in that order, 0.0288 and -0.124.
On the same counts, the results for `CC(C)=CCC[C@](C)(O[C@@H]1O[C@H](CO[C@@H]2OC[C@H](O)[C@H](O)[C@H]2O)[C@@H](O)[C@H](O)[C@H]1O)[C@H]1CC[C@]2(C)[C@@H]1[C@H](O)C[C@@H]1[C@@]3(C)CC[C@H](O[C@@H]4O[C@H](CO)[C@@H](O)[C@H](O)[C@H]4O[C@@H]4O[C@H](CO)[C@@H](O)[C@H](O)[C@H]4O)C(C)(C)[C@@H]3CC[C@]12C` [Ginsenoside Rb2] are 0.0156 and 0.096.
On the same counts, the results for `C[C@H](CC(=O)C[C@@H](C)[C@H]1C[C@H](O)[C@@]2(C)C3=C(C(=O)C[C@]12C)[C@@]1(C)CCC(=O)C(C)(C)[C@@H]1C[C@@H]3O)C(=O)O` [Ganoderic Acid A] are 0.0922 and 0.159.
With `CC1(C)OC(=O)C=C[C@]2(C)[C@H]3CC[C@@]4(C)[C@H](c5ccoc5)OC(=O)[C@H]5O[C@]54[C@]3(C)C(=O)C[C@@H]12` [Obacunone], in assay [1], the “NHEJ repair efficiency (log10)” value was -0.0357. Besides, in assay [2], the “HR repair efficiency (log10)” value is 0.0481.
The like results for `O=C(/C=C/c1ccc(O)c(O)c1)OC[C@H]1O[C@@H](OCCc2ccc(O)c(O)c2)[C@H](O)[C@@H](O)[C@@H]1O` [Calceolarioside B] were, in that order, -0.0242 and 0.193.
The like results for `O=c1c(-c2ccc(O)c(O)c2)coc2c([C@@H]3O[C@H](CO)[C@@H](O)[C@H](O)[C@H]3O)c(O)ccc12` [3-Hydroxy Puerarin] were, in that order, -0.187 and -0.112.
The like results for `COc1ccc([C@@H]2CC(=O)c3c(O)cc(O[C@@H]4O[C@H](CO)[C@@H](O)[C@H](O)[C@H]4O[C@@H]4O[C@@H](C)[C@H](O)[C@@H](O)[C@H]4O)cc3O2)cc1O` [Neohesperidin] were, in that order, -0.0783 and -0.11.
For `O=C(O)c1cc(O)c2c(c1)[C@H]([C@H]1c3cc(CO)cc(O)c3C(=O)c3c(O[C@@H]4O[C@H](CO)[C@@H](O)[C@H](O)[C@H]4O)cccc31)c1cccc(O[C@@H]3O[C@H](CO)[C@@H](O)[C@H](O)[C@H]3O)c1C2=O` [Sennoside C], the “NHEJ repair efficiency (log10)” value in assay [1] was -0.0248. In assay [2], the “HR repair efficiency (log10)” value was found to be 0.148.
On the same counts, the results for `CC1(C)C=Cc2c(ccc3c2OC[C@@H](c2ccc(O)cc2O)C3)O1` [Glabridin] are -0.0493 and -0.0637.
On the same counts, the results for `COc1cc(/C=C/C(=O)CC(=O)/C=C/c2ccc(O)c(OC)c2)ccc1O` [Curcumin] are 0.317 and -0.113.
The like results for `CC(C)=CCC[C@](C)(O)[C@H]1CC[C@]2(C)[C@@H]1[C@H](O)C[C@@H]1[C@@]3(C)CC[C@H](O[C@@H]4O[C@H](CO)[C@@H](O)[C@H](O)[C@H]4O[C@@H]4O[C@H](CO)[C@@H](O)[C@H](O)[C@H]4O)C(C)(C)[C@@H]3CC[C@]12C` [R-Ginsenoside Rg3] were, in that order, 0.0761 and -0.0174.
Regarding `Cc1nc(C)c(C)nc1C` [Ligustrazine hydrochloride], the “NHEJ repair efficiency (log10)” value in assay [1] amounted to 0.0819. In addition, the “HR repair efficiency (log10)” value in assay [2] was 0.079.
The like results for `C=CC1=C(C)/C(=C/c2[nH]c(Cc3[nH]c(/C=C4\NC(=O)C(C)=C4C=C)c(C)c3CCC(=O)O)c(CCC(=O)O)c2C)NC1=O` [Bilirubin] were, in that order, -0.0874 and -0.0828.
On the same counts, the results for `Cn1c(=O)c2nc[nH]c2n(C)c1=O` [Theophylline] are 0.0481 and 0.0978.
The like results for `C[C@H]1O[C@H](OC[C@H]2O[C@@H](Oc3c(-c4ccc(O)cc4)oc4cc(O)cc(O)c4c3=O)[C@H](O)[C@@H](O)[C@@H]2O)[C@@H](O)[C@@H](O)[C@@H]1O` [Kaempferol-3-O-Rutinoside] were, in that order, 0.0149 and -0.078.
For `C[N+](C)(C)C[C@H](O)CC(=O)[O-]` [L-Carnitine], in assay [1], the “NHEJ repair efficiency (log10)” value was -0.0644. In addition, in assay [2], the “HR repair efficiency (log10)” value was determined as 0.0663.
On the same counts, the results for `COc1cc(O)c(C(C)=O)cc1S(=O)(=O)O` [Sodium Paeonol Sulfonate] are 0.0246 and 0.0512.
On to `O=c1cc(-c2ccccc2)oc2cc(O)cc(O)c12` [Chrysin], for which the “NHEJ repair efficiency (log10)” value in assay [1] is 0.01. The “HR repair efficiency (log10)” value in assay [2] was -0.15.
As to `O=c1ccc2ccccc2o1` [Coumarin], the “NHEJ repair efficiency (log10)” value in assay [1] was -0.104. In addition, the “HR repair efficiency (log10)” value in assay [2] is 0.0819.
On the same counts, the results for `COc1cc2ccc(=O)oc2c(O[C@@H]2O[C@H](CO)[C@@H](O)[C@H](O)[C@H]2O)c1O` [Fraxin;Fraxoside; Paviin] are 0.0655 and 0.0876.
The like results for `O=C(O)c1cc(O)c2c(c1)[C@@H]([C@H]1c3cc(C(=O)O)cc(O)c3C(=O)c3c(O[C@@H]4O[C@H](CO)[C@@H](O)[C@H](O)[C@H]4O)cccc31)c1cccc(O[C@@H]3O[C@H](CO)[C@@H](O)[C@H](O)[C@H]3O)c1C2=O` [Sennoside B] were, in that order, -0.162 and 0.0301.
The like results for `O=C(O[C@@H]1Cc2c(O)cc(O)cc2O[C@@H]1c1ccc(O)c(O)c1)c1cc(O)c(O)c(O)c1` [Epicatechin Gallate] were, in that order, -0.236 and -0.0859.
Regarding `CC(=O)[C@H]1CC[C@H]2[C@@H]3CCC4=CC(=O)CC[C@]4(C)[C@H]3CC[C@]12C` [Lutin], the “NHEJ repair efficiency (log10)” value in assay [1] came to 0.0637. Besides, in assay [2], the “HR repair efficiency (log10)” value stood at 0.268.
On the same counts, the results for `COc1cc2c(cc1OC)[C@H]1[C@@H](C)c3ccc(OC)c(OC)c3CN1CC2` [Corydaline] are -0.196 and -0.191.
On the same counts, the results for `COc1ccc(C2OCC3C(c4cc(OC)c(OC)c(OC)c4)OCC23)cc1OC` (stereo not drawn) [Magnolin] are -0.0599 and -0.00542.
In the case of `CCOC(=O)c1c(C(=O)OCC)c(O)c2ccccc2c1O` [Rubidate], in assay [1], the “NHEJ repair efficiency (log10)” value was found to be 0.0573. Moreover, the “HR repair efficiency (log10)” value in assay [2] is 0.128.
On the same counts, the results for `COc1ccc(C(=O)O)cc1` [Anisic Acid] are 0.0832 and 0.118.
The like results for `COc1cc([C@H]2OC[C@H]3[C@@H]2CO[C@H]3c2ccc(OC)c(OC)c2)ccc1O` [Phillygenin] were, in that order, 0.129 and 0.116.
Regarding `CC(C)=CCC[C@](C)(O[C@@H]1O[C@H](CO[C@@H]2O[C@H](CO)[C@@H](O)[C@H](O)[C@H]2O)[C@@H](O)[C@H](O)[C@H]1O)[C@H]1CC[C@]2(C)[C@@H]1[C@H](O)C[C@@H]1[C@@]3(C)CC[C@H](O[C@@H]4O[C@H](CO)[C@@H](O)[C@H](O)[C@H]4O)C(C)(C)[C@@H]3CC[C@]12C` [Gypenoside Xvii], the “NHEJ repair efficiency (log10)” value in assay [1] turned out to be 0.0522. In assay [2], the “HR repair efficiency (log10)” value came out at 0.00706.
The like results for `C[C@@H]1O[C@@H](O[C@H]2C(=O)c3c(O)cc(O)cc3O[C@@H]2c2ccc(O)c(O)c2)[C@H](O)[C@H](O)[C@H]1O` [Astilbin] were, in that order, 0.0148 and 0.109.
On the same counts, the results for `CC(C)=CCC[C@](C)(O[C@@H]1O[C@H](CO)[C@@H](O)[C@H](O)[C@H]1O)[C@H]1CC[C@]2(C)[C@@H]1[C@H](O)C[C@@H]1[C@@]3(C)CC[C@H](O)C(C)(C)[C@@H]3[C@@H](O[C@@H]3O[C@H](CO)[C@@H](O)[C@H](O)[C@H]3O)C[C@]12C` [Ginsenoside Rg1] are 0.099 and 0.0737.
